For 61 molecules, inhibition results are on record in PubChem BioAssay AID1671202 (University of Kansas High Throughput Screening Laboratory, 2021).

Each structure is given as a SMILES string. About 6,900 (3.6%) of roughly 190,000 compounds were called active. This excerpt belongs to a sample that is enriched for actives. Unmarked numbers belong to inactive results. No stated cut-off is given here; in the data, active means inhibition above about 50%; inactive means the rest.

What is called inhibition is the relative decrease from the control value, in per cent.

The target in this assay is Huntingtin (Homo sapiens) (UniProt P42858). The experiment in a line: mutant huntingtin-calmodulin interaction inhibitors – biochemical, AlphaScreen, primary screen (AID 1671202).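 On inhibition: 0% = both proteins with DMSO and 100% = one protein alone.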 The settings on record: AlphaScreen His-mHTT/GST-CaM binding, luminescence; at 15 µM, stronger effect = higher value. Background: In Alpha technology, singlet oxygen from a donor bead excites a nearby acceptor bead.
Huntingtin (Homo sapiens), sequence (P42858 whole entry, looked up, stated change not applied): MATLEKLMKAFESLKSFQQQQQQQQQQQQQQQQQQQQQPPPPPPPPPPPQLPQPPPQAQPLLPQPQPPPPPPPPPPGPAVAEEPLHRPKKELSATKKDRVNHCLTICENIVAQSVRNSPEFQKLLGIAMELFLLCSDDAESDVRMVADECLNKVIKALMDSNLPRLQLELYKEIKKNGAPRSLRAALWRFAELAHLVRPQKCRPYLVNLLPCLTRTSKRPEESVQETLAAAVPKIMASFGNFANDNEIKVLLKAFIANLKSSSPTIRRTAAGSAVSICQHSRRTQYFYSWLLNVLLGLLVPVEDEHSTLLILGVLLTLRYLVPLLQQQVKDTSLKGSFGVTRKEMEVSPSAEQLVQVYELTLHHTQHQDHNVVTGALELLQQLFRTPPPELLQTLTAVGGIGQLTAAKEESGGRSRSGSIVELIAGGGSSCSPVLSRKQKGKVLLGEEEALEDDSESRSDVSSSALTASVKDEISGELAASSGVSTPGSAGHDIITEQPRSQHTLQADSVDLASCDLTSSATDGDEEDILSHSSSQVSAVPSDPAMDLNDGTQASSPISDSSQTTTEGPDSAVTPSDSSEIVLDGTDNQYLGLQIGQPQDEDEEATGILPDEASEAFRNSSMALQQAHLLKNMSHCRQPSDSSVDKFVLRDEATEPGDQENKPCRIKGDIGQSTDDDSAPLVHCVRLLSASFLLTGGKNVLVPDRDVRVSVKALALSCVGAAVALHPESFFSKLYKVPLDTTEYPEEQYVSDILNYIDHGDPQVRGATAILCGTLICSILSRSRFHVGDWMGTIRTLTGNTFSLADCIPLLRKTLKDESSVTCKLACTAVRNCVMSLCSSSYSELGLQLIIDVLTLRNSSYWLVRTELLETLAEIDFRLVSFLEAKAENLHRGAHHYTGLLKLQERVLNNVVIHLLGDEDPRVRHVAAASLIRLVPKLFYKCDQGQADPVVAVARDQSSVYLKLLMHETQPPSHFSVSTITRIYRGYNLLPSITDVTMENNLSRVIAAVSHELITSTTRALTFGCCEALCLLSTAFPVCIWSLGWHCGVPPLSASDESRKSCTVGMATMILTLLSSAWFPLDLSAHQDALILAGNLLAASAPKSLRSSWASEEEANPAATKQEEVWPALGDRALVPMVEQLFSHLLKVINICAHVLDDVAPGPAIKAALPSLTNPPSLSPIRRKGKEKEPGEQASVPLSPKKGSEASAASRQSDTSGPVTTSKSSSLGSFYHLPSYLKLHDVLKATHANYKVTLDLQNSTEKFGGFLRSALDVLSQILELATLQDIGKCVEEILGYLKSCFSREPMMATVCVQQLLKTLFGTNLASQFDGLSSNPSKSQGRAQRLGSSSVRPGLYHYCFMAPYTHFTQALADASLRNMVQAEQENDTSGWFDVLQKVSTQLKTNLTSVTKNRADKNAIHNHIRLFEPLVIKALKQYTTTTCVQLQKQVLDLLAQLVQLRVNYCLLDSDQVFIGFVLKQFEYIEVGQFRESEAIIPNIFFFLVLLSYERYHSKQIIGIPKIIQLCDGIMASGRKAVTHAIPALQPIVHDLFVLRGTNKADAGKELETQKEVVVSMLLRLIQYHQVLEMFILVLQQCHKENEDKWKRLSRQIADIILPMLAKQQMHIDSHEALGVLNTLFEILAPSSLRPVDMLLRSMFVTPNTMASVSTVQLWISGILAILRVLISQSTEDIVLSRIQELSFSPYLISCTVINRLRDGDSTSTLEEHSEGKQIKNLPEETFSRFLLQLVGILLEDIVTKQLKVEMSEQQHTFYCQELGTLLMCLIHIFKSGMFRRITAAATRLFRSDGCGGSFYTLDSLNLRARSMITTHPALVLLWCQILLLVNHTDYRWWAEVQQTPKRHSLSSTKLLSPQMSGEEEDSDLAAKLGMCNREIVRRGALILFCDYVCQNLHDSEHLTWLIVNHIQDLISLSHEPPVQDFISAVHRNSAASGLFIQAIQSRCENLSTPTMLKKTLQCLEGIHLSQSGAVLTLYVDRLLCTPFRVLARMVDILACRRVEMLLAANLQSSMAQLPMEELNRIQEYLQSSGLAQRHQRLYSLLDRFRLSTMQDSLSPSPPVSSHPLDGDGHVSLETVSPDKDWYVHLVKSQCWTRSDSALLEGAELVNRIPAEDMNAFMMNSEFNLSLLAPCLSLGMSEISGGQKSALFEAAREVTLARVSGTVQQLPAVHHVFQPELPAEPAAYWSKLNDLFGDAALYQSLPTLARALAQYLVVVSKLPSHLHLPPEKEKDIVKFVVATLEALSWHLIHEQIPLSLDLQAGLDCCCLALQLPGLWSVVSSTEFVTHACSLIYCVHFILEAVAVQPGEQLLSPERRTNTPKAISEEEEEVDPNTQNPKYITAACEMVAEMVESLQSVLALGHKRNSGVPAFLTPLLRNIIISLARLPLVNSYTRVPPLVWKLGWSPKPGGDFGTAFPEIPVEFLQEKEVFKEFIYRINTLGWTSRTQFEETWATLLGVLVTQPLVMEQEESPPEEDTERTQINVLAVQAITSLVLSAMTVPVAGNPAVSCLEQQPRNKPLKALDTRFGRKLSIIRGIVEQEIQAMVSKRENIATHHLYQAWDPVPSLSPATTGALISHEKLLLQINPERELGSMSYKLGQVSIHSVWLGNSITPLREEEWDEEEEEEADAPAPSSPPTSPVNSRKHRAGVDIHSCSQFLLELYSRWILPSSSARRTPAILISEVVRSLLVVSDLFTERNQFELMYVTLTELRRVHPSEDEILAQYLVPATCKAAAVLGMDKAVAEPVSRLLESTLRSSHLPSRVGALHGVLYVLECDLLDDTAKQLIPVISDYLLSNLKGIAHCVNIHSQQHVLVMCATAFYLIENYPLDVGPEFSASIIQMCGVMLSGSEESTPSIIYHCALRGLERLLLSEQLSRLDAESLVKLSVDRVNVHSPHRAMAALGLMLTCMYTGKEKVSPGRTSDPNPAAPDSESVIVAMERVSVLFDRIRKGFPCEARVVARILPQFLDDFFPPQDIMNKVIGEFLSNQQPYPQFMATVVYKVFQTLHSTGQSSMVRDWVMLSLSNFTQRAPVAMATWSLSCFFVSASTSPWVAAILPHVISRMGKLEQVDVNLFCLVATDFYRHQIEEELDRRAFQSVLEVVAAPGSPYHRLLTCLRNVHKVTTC
As for `Cc1ccccc1NS(=O)(=O)c1cc(Br)cc2c1N(C(=O)C1CC1)CC2`, the inhibition is 2%.
Next, `CCOc1ccccc1C1CC(c2ccc(Cl)cc2)Nc2nc(N)nn21` (stereo unspecified): 54.2% (active); `OCCCc1nc2n(n1)C(c1ccco1)C=C(c1ccc(Br)cc1)N2` (stereo unspecified): 34%; `CCOCCCNC(=O)C1(C)CCC(=O)N1c1ccc(F)cc1C` (stereo unspecified): -2.61%.
Under `COc1ccc(OC)c2[nH]c(=O)c(CCNC(=O)c3ccc(C)c(C)c3)cc12` stands 28%; under `CCc1cccc(NC(=O)N2CCc3c(c(-c4nc(C)no4)nn3C)C2)c1`, 53.9% (active); under `COc1ccc(CC(=O)Nc2ccc(S(=O)(=O)Nc3c(C)cc(C)cc3C)cc2)cc1`, 13%.
Under `COc1cccc(C2C3=C(Nc4c2c(=O)n(C)c(=O)n4C)c2ccccc2C3=O)c1OC` (stereo unspecified) stands 27%; under `COc1cc(CN2CCN(C/C=C/c3ccccc3)CC2)cc(Br)c1O`, 55.5% (active); under `COc1ccc(NC(=O)Nc2cccc3cccnc23)cc1`, 11.4%.
For `C(=C\c1ccccc1)/CN1CCN(CC2CCCCC2)CC1`, the inhibition was 3.7%.
Under `COc1cc(/C=C2\C(=O)Nc3ccc(Br)cc32)ccc1O` stands 100% (active).
Under `CCN1CCN(c2ncc3c(n2)CCN(Cc2ccccc2Cl)C3)CC1` stands 39%; under `CC(C)C[C@@H](COc1ccccc1)N1CCN(CC(C)C)CCC1=O`, 5.6%.
Under `CSc1cccc(NC(=O)c2ncn[nH]2)c1` stands 0.6%; under `Cc1ccc(F)cc1NC(=O)Cc1nn(C)c(=O)c2ccccc12`, 3%.
Turning to `O=C(c1ccc(C(F)(F)F)cc1)N1CCC(=O)N([C@H](COCc2ccccc2)Cc2ccccc2)CC1`, the inhibition is 99.4% (active).
Under `COc1ccc(C(=O)Oc2ccc3c(=O)c(Oc4ccccc4OC)coc3c2)cc1` stands 0.8%; under `COc1cc(C=C(C#N)c2nc(-c3ccc4c(c3)OCO4)cs2)cc(OC)c1OC(C)=O`, -4.5%.
Under `O=C(NCCn1ncccc1=O)c1cc(C2CC2)on1` stands -8.3%.
Next, `CC(C)NC(=O)N1CCCC(c2cccc(C(=O)N3CCN(c4ccccc4)CC3)c2)C1` (stereo unspecified): 51.8% (active); `CCOc1ccccc1C(=O)Nc1c2c(nn1-c1cccc(Cl)c1)CSC2`: 0%; `O=C(CN1C(=O)S/C(=C\c2ccccc2)C1=O)Nc1ccccc1Cl`: -5%.
Turning to `O=C(NCc1cccs1)C1CCc2sc(C(=O)N3CCCCC3)cc2C1` (stereo unspecified), the inhibition is 3.05%.
Next, `CCn1c(=O)c2c(n3c(SCC(N)=O)nnc13)-c1ccccc1CC21CCCCC1`: 54% (active).
Under `N#C/C(=C\c1cn[nH]c1-c1cccs1)c1nc2ccccc2[nH]1` stands 37%; under `Cc1ccccc1CNC(=O)C1(C)CCCN(C(=O)c2cccc(Cl)c2)C1` (stereo unspecified), 19.4%.
Next, `COc1cc2c(cc1OC)C(COc1ccc(F)cc1)N(C(=O)c1ccccc1F)CC2` (stereo unspecified): 67% (active).
Regarding `C=C(C)CN(CC)Cc1cccc(OC)c1OC`, the inhibition was -4.5%.
Consider `COc1ccc(NC(=O)C2CCN(c3cnn(C)c(=O)c3)CC2)c(OC)c1`, for which the inhibition was 36.1%.
Next, `COc1cccc(C2CC(c3cc(Br)ccc3F)n3nnnc3N2)c1` (stereo unspecified): 4.06%; `CCC(=O)Nc1ccc(S(=O)(=O)N2CCN(C)c3ccccc32)cc1`: -1.8%.
Under `CCCNc1cc(N2CCCC(CCC(=O)Nc3ccc4c(c3)OCCO4)C2)ncn1` (stereo unspecified) stands 62.5% (active); under `Cc1nc2c(C(=O)NC3CCCC3)cnn2c(C)c1Cc1cccc(Cl)c1`, 79% (active); under `Cc1ccc2nc(NCc3ccccc3)c(C=Nc3ccccc3)c(=O)n2c1`, 6%.
As to `O=[N+]([O-])C(=C1SCCS1)C(=C(Cl)Cl)N1CCCC1`, the inhibition was 62% (active).
Turning to `CC(C)NC(=O)c1ccccc1NC(=O)c1ccc([N+](=O)[O-])cc1`, the inhibition is -2.9%.
Next, `CC(C)(C)CC(=O)N1CCN(c2nc(CN3CCCCCC3)cs2)CC1`: -9.3%; `COc1ccc(-n2nc3c(c2NC(=O)c2ccccc2Cl)CSC3)cc1`: 22%.
Next, `O=C1CC(c2ccc(Cl)cc2)CC2=C1C(c1ccsc1)Nc1ccccc1N2` (stereo unspecified): 4%.
Under `CCCc1cc(C2CCCN2Cc2cn[nH]c2-c2cccc(OC)c2)no1` (stereo unspecified) stands -7.21%.
As for `CCc1cccc(NS(=O)(=O)c2ccccc2[N+](=O)[O-])c1`, the inhibition is 10.6%.
Under `CCCc1[nH]nc2c1C1(CCOCC1)C(C#N)=C(N)O2` stands -0.61%; under `N#C/C(=C\c1cccs1)c1nc(-c2ccc3c(c2)OCO3)cs1`, -4.4%; under `NS(=O)(=O)c1ccc(NC(=O)Cc2csc(Nc3ccccn3)n2)cc1`, 33.1%.
Under `Cc1cc(C(=O)N2CC(C(=O)Nc3cccc(NS(C)(=O)=O)c3)C2)no1` stands -19.8%; under `c1csc(CN2CCN(c3cnn4cnnc4c3)CC2)c1`, 0.4%; under `COc1cccc(N2CCN(C(=O)c3cccs3)C(C)C2=O)c1` (stereo unspecified), -6.9%.
Under `O=C(C1CCN(S(=O)(=O)c2ccc3[nH]c4c(c3c2)CCCCC4)CC1)N1CCCC1` stands 56.3% (active); under `Cc1ccc2c(c1)C(=O)NC1(CCN(C(=O)C3CCC3)CC1)N2`, 3.5%; under `Cc1ccc(CCNC(=O)c2cc3n(n2)CCCN(Cc2ccc(Cl)cc2)C3=O)cc1`, 27.7%.
In the case of `CCC(=O)NCc1csc(C2CCCN(C(=O)C(C)(C)C)C2)n1` (stereo unspecified), the inhibition was 1.52%.
Next, `Cc1ccccc1NCc1cc(=O)oc2cc(O)c(O)cc12`: 29.6%.
Take `COc1ccc(Cl)cc1NC(=O)C1CC(=O)N(c2ccc3c(c2)CCN3C(C)=O)C1` (stereo unspecified): the inhibition is 2.25%.
Under `C=Cc1ccc(CN2C(=O)N(c3ccc(F)cc3)c3ncccc3S2(=O)=O)cc1` stands -1.5%; under `Cc1ccc(NC2CC(=O)N(c3cccc(Cl)c3)C2=O)cc1` (stereo unspecified), -2%; under `Cc1ccc(C2=CC(c3ccc(C)cc3)n3nc(CCCO)nc3N2)cc1` (stereo unspecified), 24%.
Consider `CCCN1CCN(c2ncnc3c2nc2n3CCCC2)CC1`, for which the inhibition was -1.5%.
Turning to `Cn1cccc1/C=N/NC(=O)CCCCCCC(=O)N/N=C/c1cccn1C`, the inhibition result is “inactive”.
Next, `COc1ccc2oc(=O)c(-c3csc(Nc4cccc(C(C)=O)c4)n3)cc2c1`: 2%; `Cc1ccc(-c2csc(NC(=O)c3ccc([N+](=O)[O-])cc3)n2)c(C)c1`: 10.4%.
